The values below come from PubChem BioAssay (Tox21).

Results filed as inconclusive are left out. A call without a number means that no potency is given here. Active and inactive are the calls of the source. The call rests on the fitted dose curve.
Potency means the concentration at half of the fitted maximal effect.

The target of this experiment is Peroxisome proliferator-activated receptor delta (Homo sapiens) (UniProt Q03181). The experiment is described as follows: qHTS assay to identify small molecule agonists of the peroxisome proliferator-activated receptor delta (PPARd) signaling pathway (AID 743212). Particulars: HEK293H PPARd-UAS-bla, beta-lactamase FRET ratio, 17 h; series mostly up to 62.6 µM; activation: at the top concentration. From the text: U.S. Tox21 Program National Center for Advancing Translational Sciences [NCATS] NIH Chemical Genomics Center [NCGC] U.S. Environmental Protection Agency [EPA] National Institutes of Environmental Health Sciences [NIEHS] National Toxicology Program [NTP] U.S. Food and Drug Administration [FDA] Tox21 Assay Overview: The peroxisome proliferator-activated receptors (PPARs) are lipid-activated transcription factors of the nuclear receptor superfamily with three distinct subtypes namely PPAR alpha, PPAR delta (PPARd) and PPAR gamma. All these subtypes heterodimerizes with Retinoid X receptor (RXR) and have different physiological functions. […] To identify the compounds that activate PPAR-delta signaling, GeneBLAzer PPAR delta UAS-bla HEK293H cell line (Invitrogen, Carlsbad, CA, USA) containing a beta-lactamase reporter gene under the control of an Upstream Activator Sequence (UAS) was used to screen the Tox21 compound library.
Sequence of Peroxisome proliferator-activated receptor delta (Homo sapiens) (Q03181 whole entry, looked up): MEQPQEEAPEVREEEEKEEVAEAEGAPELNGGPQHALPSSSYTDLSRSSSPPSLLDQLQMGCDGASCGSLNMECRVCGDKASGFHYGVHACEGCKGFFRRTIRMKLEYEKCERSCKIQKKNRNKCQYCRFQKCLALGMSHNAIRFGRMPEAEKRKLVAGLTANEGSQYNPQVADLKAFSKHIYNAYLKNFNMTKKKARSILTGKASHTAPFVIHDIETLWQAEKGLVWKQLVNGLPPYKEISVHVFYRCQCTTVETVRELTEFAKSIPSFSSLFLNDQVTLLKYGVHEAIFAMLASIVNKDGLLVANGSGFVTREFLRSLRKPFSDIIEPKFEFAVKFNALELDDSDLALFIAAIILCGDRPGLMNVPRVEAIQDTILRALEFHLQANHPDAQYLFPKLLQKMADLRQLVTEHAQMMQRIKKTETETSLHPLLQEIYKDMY
Tox21 Assay Protocol Summary: PPARd-bla cells were dispensed at 3000 cells/6uL/well in 1536-well black wall/clear bottom plates using a Multidrop Combi (Thermo Fisher Scientific, Waltham, MA) dispenser. After the assay plates were incubated at 37 C and 5% CO2 for 5 h, 23 nL of compounds dissolved in DMSO, positive controls or DMSO only was transferred to the assay plate by a Pintool station (Kalypsys, San Diego, CA). The assay plates were incubated at 37C for 17 h. After 1 uL of LiveBLAzerTM B/G FRET substrate was added using a Bioraptr Flying Reagent Dispenser (FRD) workstation (Beckman Coulter, Indianapolis, IN, USA), the plates were incubated at room temperature for 2 h, and fluorescence intensity was measured by an Envision plate reader (PerkinElmer, Shelton, CT).
Regarding `CC(C)c1cccc(C(C)C)c1`, the Potency entry was “inactive”.
For `CN(C)c1ccc(Cc2ccc(N(C)C)cc2)cc1`, the Potency result was “inactive”.
Consider `N#Cc1ccccc1`, for which the “activation” value was 4.54% (inactive).
With `Cc1ccc(S(=O)(=O)N=C=O)cc1`, the Potency result was “inactive”.
Take `N[C@H](Cc1c[nH]c2ccccc12)C(=O)O`: the Potency entry was “inactive”.
Turning to `CCNc1cccc(C)c1`, the Potency entry is “inactive”.
With `O=C(OCC1CCC2OC2C1)C1CCC2OC2C1` (stereo not given), the Potency result was “inactive”.
In the case of `O=[N+]([O-])c1ccc2nc[nH]c2c1`, the Potency entry is “inactive”.
Turning to `COc1ccc([N+](=O)[O-])cc1N`, the Potency entry was “inactive”.
Take `CC(=O)Oc1ccc(C)cc1`: the Potency entry was “inactive”.
`CC(=O)CCC=C(C)C`: the Potency entry was “inactive”.
For the compound `C[Si]1(C)O[Si](C)(C)O[Si](C)(C)O[Si](C)(C)O1`, the “activation” value was -3.1% [at 81.1 µM] (inactive).
In the case of `COc1ccccc1OCC(O)CO` (stereo not given), the Potency entry is “inactive”.
Turning to `O=C(O)c1cc2ccccc2cc1O`, the Potency entry is “inactive”.
Regarding `CC(C)(Oc1ccc(CCNC(=O)c2ccc(Cl)cc2)cc1)C(=O)O`, the Potency is 38.9 µM (active).
Still for that read-out and setting: the value for `CCNc1ccccc1` was “inactive”.
In the case of `COc1ccc(N)c(C)c1`, the “activation” value was 0.542% (inactive).
On to `Cc1ccc([N+](=O)[O-])cc1S(=O)(=O)O`, for which the Potency result was “inactive”.
The same measure, in the same setting: the result for `CCCCCCCCCCCC(=O)OC` reads “inactive”; that for `Cc1ccc(C(C)C)c(O)c1`, “inactive”; that for `COCCCN`, “inactive”.
In the case of `COc1cc(OC)c(C(=O)CCCN2CCCC2)c(OC)c1`, the Potency entry was “inactive”.
Still for that read-out and setting: the value for `O=C1c2ccccc2CCc2ccccc21` was “inactive”; that for `Nc1ccc(Cl)c(N)c1` was “inactive”.
Consider `CCNC(=S)NCC`, for which the Potency result was “inactive”.
`CC(C)=CCl`: the Potency entry was “inactive”.
`NCCN1CCNCC1`: the Potency result was “inactive”.
Take `C=C(C)C(=O)OCC(C)C`: the Potency entry was “inactive”.
Regarding `CC(=O)OC1CC(C)OC(C)O1` (stereo not given), the Potency result was “inactive”.
For `CC(=O)c1ccc(O)cc1`, the Potency result is “inactive”.
Consider `C=CC[N+](C)(C)CC=C`, for which the Potency entry was “inactive”.
With `Nc1nc(N)nc(-c2ccccc2)n1`, the Potency result was “inactive”.
Regarding `O=C(O)/C=C/C(=O)O`, the Potency result is “inactive”.
Consider `Clc1ccccn1`, for which the Potency entry is “inactive”.
The same measure, in the same setting: the result for `C[C@]12CC[C@@H]3c4ccc(O)cc4CC[C@H]3[C@@H]1C[C@@H](O)[C@@H]2O` reads “inactive”; that for `CCOCC(=O)O`, “inactive”.
Same read-out and setting: the result for `COC(=O)CCCC(=O)OC` reads “inactive”.
On the same count and under the same terms, the result for `CCCCCC(=O)O` reads “inactive”; that for `CCCCCCCCCCCCCCCCO`, “inactive”.
For the compound `NCCNCCN`, the Potency result was “inactive”.
